Measured values from paper PMC7862700, “An all-to-all approach to the identification of sequence-specific readers for epigenetic DNA modifications on cytosine”.

What was measured:
Experiment in all cases: DAPPL (digital affinity profiling via proximity ligation, sequencing); 10 mM Tris-HCl pH 7.5, 50 mM NaCl, 1 mM DTT, 4% glycerol, room temperature, 30 min; GST-TFs on glutathione beads, 16-mer random dsDNA library, 0.1% formaldehyde crosslink after washing; high values mean tight binding
Settings in all cases: protein: recombinant; tags: N-terminal GST; dsDNA, one strand shown
FLI1 = target: T1, FLI1 (Homo sapiens, UniProt Q01543 1-452)
T1 sequence: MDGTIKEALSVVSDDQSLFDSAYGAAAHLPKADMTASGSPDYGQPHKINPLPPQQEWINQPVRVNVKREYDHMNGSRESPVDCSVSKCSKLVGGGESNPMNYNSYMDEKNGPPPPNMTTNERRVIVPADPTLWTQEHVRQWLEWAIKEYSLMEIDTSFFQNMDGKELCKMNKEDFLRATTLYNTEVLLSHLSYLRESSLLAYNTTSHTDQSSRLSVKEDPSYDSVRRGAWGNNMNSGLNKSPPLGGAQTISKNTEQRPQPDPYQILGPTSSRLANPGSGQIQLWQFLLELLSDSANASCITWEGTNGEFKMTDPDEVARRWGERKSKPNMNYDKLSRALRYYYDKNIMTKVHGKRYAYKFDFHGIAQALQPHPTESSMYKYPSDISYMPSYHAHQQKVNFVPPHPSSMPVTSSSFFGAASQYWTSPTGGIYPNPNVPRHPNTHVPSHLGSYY
How it was run: (§1)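 Binding signal is defined as a hexamer's read frequency for one factor over its frequency for the tag-only sample. To obtain reads, GST-fused human transcription factors were expressed in yeast, captured on glutathione beads, barcoded with DNA and pooled with that sample. Pools met 200 nmole of a 16-mer random double-stranded DNA library in Tris/NaCl/DTT/glycerol buffer for 30 min at room temperature before washing, 0.1% formaldehyde crosslinking, proximity ligation (BsaI/T4 ligase, 1 h, 37 °C), PCR and Illumina NextSeq500 sequencing.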

ELK1 = target: T2, ELK1 (Homo sapiens, UniProt P19419 1-428)
T2 sequence: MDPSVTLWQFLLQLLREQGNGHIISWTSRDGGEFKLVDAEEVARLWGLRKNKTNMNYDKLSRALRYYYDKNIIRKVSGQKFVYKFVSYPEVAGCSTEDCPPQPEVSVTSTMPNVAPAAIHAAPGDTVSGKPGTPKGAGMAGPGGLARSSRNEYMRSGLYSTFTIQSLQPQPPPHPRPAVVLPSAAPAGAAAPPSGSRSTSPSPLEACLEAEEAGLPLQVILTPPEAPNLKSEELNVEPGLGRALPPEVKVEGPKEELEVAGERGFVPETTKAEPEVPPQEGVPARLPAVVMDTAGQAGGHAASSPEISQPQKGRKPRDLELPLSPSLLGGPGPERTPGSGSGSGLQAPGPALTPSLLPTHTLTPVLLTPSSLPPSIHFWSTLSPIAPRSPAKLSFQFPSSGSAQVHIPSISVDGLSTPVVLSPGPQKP
How it was run: as §1

GABPA = target: T3, GABPA (Homo sapiens, UniProt Q06546 1-454)
T3 sequence: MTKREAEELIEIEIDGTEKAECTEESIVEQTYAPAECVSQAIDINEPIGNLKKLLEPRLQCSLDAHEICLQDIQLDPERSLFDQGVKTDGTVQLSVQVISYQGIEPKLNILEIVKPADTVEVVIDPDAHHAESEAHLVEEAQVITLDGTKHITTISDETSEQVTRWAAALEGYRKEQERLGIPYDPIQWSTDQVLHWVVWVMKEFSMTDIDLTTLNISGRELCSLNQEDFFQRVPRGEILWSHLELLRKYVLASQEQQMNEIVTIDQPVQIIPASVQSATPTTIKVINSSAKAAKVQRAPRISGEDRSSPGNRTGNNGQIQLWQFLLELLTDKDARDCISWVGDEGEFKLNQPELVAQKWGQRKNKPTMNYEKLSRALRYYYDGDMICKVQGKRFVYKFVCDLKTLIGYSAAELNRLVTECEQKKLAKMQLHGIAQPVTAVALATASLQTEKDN
How it was run: as §1

ERG = target: T4, ERG (Homo sapiens, UniProt P11308 1-479)
T4 sequence: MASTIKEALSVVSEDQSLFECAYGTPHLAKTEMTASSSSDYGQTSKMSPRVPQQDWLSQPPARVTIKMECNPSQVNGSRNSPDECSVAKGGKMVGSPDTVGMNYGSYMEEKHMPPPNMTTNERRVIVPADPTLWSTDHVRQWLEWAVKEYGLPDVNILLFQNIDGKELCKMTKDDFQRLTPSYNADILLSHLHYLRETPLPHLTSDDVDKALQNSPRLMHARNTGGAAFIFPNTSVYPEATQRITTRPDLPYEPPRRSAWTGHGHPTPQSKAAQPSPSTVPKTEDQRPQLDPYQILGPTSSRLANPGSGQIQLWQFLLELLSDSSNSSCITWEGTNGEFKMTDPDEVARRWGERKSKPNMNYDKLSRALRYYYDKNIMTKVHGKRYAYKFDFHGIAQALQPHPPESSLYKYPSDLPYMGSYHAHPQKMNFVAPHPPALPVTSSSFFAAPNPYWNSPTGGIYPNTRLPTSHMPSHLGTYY
How it was run: as §1

ELF1 = ELF1 (Homo sapiens, UniProt P32519 1-619)
Chain of ELF1 (P32519 whole entry): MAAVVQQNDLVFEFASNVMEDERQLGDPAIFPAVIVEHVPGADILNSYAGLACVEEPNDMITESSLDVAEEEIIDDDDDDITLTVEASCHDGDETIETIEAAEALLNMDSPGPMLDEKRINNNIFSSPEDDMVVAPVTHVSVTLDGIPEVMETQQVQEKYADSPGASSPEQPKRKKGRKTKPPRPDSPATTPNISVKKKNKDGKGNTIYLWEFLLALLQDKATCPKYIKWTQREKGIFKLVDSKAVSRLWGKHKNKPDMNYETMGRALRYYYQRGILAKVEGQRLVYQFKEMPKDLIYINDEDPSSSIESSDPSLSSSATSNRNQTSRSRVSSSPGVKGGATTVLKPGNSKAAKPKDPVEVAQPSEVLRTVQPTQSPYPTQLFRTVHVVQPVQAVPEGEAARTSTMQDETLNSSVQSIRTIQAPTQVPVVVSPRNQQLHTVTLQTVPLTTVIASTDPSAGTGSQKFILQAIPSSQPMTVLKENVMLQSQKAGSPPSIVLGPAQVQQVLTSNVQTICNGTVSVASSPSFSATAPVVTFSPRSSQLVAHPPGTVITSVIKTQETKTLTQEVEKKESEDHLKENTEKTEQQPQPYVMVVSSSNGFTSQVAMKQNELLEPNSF
How it was run: as §1

EHF = target: T5, EHF (Homo sapiens, UniProt Q9NZC4 1-300)
T5 sequence: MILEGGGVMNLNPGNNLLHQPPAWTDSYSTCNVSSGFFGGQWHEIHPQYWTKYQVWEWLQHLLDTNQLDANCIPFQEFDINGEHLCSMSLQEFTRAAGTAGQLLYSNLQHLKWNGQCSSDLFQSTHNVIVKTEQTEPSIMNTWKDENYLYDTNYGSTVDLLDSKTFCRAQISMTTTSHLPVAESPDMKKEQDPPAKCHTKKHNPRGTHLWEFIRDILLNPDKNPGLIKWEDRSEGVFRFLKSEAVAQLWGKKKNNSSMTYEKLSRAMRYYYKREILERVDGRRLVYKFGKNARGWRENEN
How it was run: as §1

SPI1 = SPI1 (Homo sapiens, UniProt P17947 1-270)
How it was run: as §1

SPIB = SPIB (Homo sapiens, UniProt Q01892 1-262)
Chain of SPIB (Q01892 whole entry): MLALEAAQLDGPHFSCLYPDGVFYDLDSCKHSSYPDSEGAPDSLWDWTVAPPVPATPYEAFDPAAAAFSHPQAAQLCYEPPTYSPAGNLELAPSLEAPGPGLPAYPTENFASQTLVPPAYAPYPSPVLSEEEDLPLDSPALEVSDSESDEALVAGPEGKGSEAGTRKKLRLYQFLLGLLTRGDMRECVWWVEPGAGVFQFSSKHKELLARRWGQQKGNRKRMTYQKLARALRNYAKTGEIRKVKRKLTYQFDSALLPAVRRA
How it was run: as §1

ELK3 = target: T6, ELK3 (Homo sapiens, UniProt P41970 1-407)
T6 sequence: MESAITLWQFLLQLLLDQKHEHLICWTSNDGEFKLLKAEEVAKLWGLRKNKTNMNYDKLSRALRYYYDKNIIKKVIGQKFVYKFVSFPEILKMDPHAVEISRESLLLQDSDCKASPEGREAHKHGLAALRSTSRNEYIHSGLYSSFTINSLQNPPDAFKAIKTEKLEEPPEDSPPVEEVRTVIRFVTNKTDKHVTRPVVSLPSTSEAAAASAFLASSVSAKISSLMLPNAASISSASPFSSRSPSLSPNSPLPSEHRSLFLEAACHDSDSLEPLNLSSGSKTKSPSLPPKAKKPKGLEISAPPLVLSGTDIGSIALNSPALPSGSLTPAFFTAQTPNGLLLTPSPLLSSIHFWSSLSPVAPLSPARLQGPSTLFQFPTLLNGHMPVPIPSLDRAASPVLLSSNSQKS
How it was run: as §1

Sequence	binding signal (FLI1)	binding signal (ELK1)	binding signal (GABPA)	binding signal (ERG)	binding signal (ELF1)	binding signal (EHF)	binding signal (SPI1)	binding signal (SPIB)	binding signal (ELK3)
CGCTCC	1.37 fold enrichment (6-mer frequency, TF over GST control)	1.28 fold enrichment (6-mer frequency, TF over GST control)	1.37 fold enrichment (6-mer frequency, TF over GST control)	1.33 fold enrichment (6-mer frequency, TF over GST control)	1.31 fold enrichment (6-mer frequency, TF over GST control)	1.24 fold enrichment (6-mer frequency, TF over GST control)	1.29 fold enrichment (6-mer frequency, TF over GST control)	1.36 fold enrichment (6-mer frequency, TF over GST control)	1.37 fold enrichment (6-mer frequency, TF over GST control)
AACGAA	1.07 fold enrichment (6-mer frequency, TF over GST control)	1.14 fold enrichment (6-mer frequency, TF over GST control)	1.15 fold enrichment (6-mer frequency, TF over GST control)	1.15 fold enrichment (6-mer frequency, TF over GST control)	1.18 fold enrichment (6-mer frequency, TF over GST control)	1.15 fold enrichment (6-mer frequency, TF over GST control)	1.14 fold enrichment (6-mer frequency, TF over GST control)	1.19 fold enrichment (6-mer frequency, TF over GST control)	1.13 fold enrichment (6-mer frequency, TF over GST control)
CGGCTT	1.17 fold enrichment (6-mer frequency, TF over GST control)	1.2 fold enrichment (6-mer frequency, TF over GST control)	1.12 fold enrichment (6-mer frequency, TF over GST control)	1.19 fold enrichment (6-mer frequency, TF over GST control)	1.13 fold enrichment (6-mer frequency, TF over GST control)	1.13 fold enrichment (6-mer frequency, TF over GST control)	1.17 fold enrichment (6-mer frequency, TF over GST control)	1.18 fold enrichment (6-mer frequency, TF over GST control)	1.12 fold enrichment (6-mer frequency, TF over GST control)
TGCTAC	1.35 fold enrichment (6-mer frequency, TF over GST control)	1.26 fold enrichment (6-mer frequency, TF over GST control)	1.24 fold enrichment (6-mer frequency, TF over GST control)	1.27 fold enrichment (6-mer frequency, TF over GST control)	1.25 fold enrichment (6-mer frequency, TF over GST control)	1.23 fold enrichment (6-mer frequency, TF over GST control)	1.29 fold enrichment (6-mer frequency, TF over GST control)	1.25 fold enrichment (6-mer frequency, TF over GST control)	1.26 fold enrichment (6-mer frequency, TF over GST control)
GCCGAC	1.19 fold enrichment (6-mer frequency, TF over GST control)	1.23 fold enrichment (6-mer frequency, TF over GST control)	1.21 fold enrichment (6-mer frequency, TF over GST control)	1.17 fold enrichment (6-mer frequency, TF over GST control)	1.1 fold enrichment (6-mer frequency, TF over GST control)	1.05 fold enrichment (6-mer frequency, TF over GST control)	1.05 fold enrichment (6-mer frequency, TF over GST control)	1.18 fold enrichment (6-mer frequency, TF over GST control)	1.15 fold enrichment (6-mer frequency, TF over GST control)
TTTACC	1.28 fold enrichment (6-mer frequency, TF over GST control)	1.2 fold enrichment (6-mer frequency, TF over GST control)	1.24 fold enrichment (6-mer frequency, TF over GST control)	1.18 fold enrichment (6-mer frequency, TF over GST control)	1.23 fold enrichment (6-mer frequency, TF over GST control)	1.31 fold enrichment (6-mer frequency, TF over GST control)	1.17 fold enrichment (6-mer frequency, TF over GST control)	1.21 fold enrichment (6-mer frequency, TF over GST control)	1.37 fold enrichment (6-mer frequency, TF over GST control)
AGCATT	1.12 fold enrichment (6-mer frequency, TF over GST control)	1.13 fold enrichment (6-mer frequency, TF over GST control)	1.11 fold enrichment (6-mer frequency, TF over GST control)	1.09 fold enrichment (6-mer frequency, TF over GST control)	1.1 fold enrichment (6-mer frequency, TF over GST control)	1.08 fold enrichment (6-mer frequency, TF over GST control)	1.03 fold enrichment (6-mer frequency, TF over GST control)	1.05 fold enrichment (6-mer frequency, TF over GST control)	1.07 fold enrichment (6-mer frequency, TF over GST control)
CCGGTA	1.48 fold enrichment (6-mer frequency, TF over GST control)	1.51 fold enrichment (6-mer frequency, TF over GST control)	1.46 fold enrichment (6-mer frequency, TF over GST control)	1.7 fold enrichment (6-mer frequency, TF over GST control)	1.5 fold enrichment (6-mer frequency, TF over GST control)	1.62 fold enrichment (6-mer frequency, TF over GST control)	1.45 fold enrichment (6-mer frequency, TF over GST control)	1.59 fold enrichment (6-mer frequency, TF over GST control)	1.41 fold enrichment (6-mer frequency, TF over GST control)
